Data published in PubChem BioAssay (EPA / NIEHS).
Active and inactive are the calls of the source. The calls were made as follows: active = hit-call score of the fitted dose curve at least 0.9, where 1 is the maximum; inactive = score below 0.9.

system: not listed separately; assay: ATG_Oct_MLP_CIS: Attagene CIS-FACTORIAL HepG2 Assay for human Octamer-Binding Transcription Factor (Oct) (AID 2282993); settings: HepG2 Attagene cis-factorial Oct reporter, mRNA; actives raise or lower the signal
Summary of the method: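 HepG2, transient MRTU transfection, cis promoter elements; 24 h dosing; RT-PCR/CE fluorescence read-out of reporter mRNA; fit both directions vs DMSO.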

SMILES | outcome | AC50
O=C(NC(=O)c1c(F)cccc1F)Nc1ccc(Oc2ccc(C(F)(F)F)cc2Cl)cc1F | inactive | –
CC1CCCC1.[C-]#[O+].[C-]#[O+].[C-]#[O+].[Mn] | inactive | –
CC(=O)C=Cc1ccccc1 | – | 100 µM (active)
Nc1ccccc1C(=O)Oc1ccc2ccccc2c1 | – | 54.7 µM (active)
CC(C)CCCCCCCOC(=O)c1ccccc1C(=O)OCCCCCCCC(C)C | inactive | –
CN(C)N | inactive | –
CN1C[C@H](C(=O)N[C@]2(C)O[C@@]3(O)[C@@H]4CCCN4C(=O)[C@H](Cc4ccccc4)N3C2=O)C=C2c3cccc4[nH]cc(c34)C[C@H]21 | inactive | –
O=[N+]([O-])C=Cc1ccccc1 | – | 18.5 µM (active)
Nc1ccc(Cl)c(Cl)c1 | inactive | –
CCCCOP(=O)(O)OCCCC | inactive | –
O=C(O)CCl | inactive | –
Nc1cc(Cl)cc(Cl)c1 | inactive | –
Cc1ccc(C)c2ccccc12 | inactive | –
C=CCO | inactive | –
COC(=O)COc1ccc(Cl)cc1Cl | inactive | –
[CH3][Sn]([Cl])([Cl])[Cl] | inactive | –
c1ccc2c(c1)CCCC2 | inactive | –
CCOC(=O)C1OC1(C)c1ccccc1 (configuration not stated) | inactive | –
[Cl][Sb]([Cl])[Cl] | inactive | –
COc1ncc(F)c2nc(S(=O)(=O)Nc3c(F)cccc3F)nn12 | inactive | –
CC(C)[C@@H](C(=O)O[C@@H](C#N)c1cccc(Oc2ccccc2)c1)c1ccc(Cl)cc1 | inactive | –
O=[N+]([O-])c1cc([N+](=O)[O-])c2ccccc2c1 | inactive | –
O=C(O)C(Br)Br | inactive | –

biological target: Cellular tumor antigen p53 (Homo sapiens) (UniProt P04637); assay: ATG_p53_CIS: Attagene CIS-FACTORIAL HepG2 Assay for human p53 Transcription Factor (AID 2282994); settings: HepG2 p53 cis-element reporter, Attagene mRNA; actives raise or lower the signal
Summary of the method: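 Transiently transfected HepG2 (multiple cis reporter transcription units); exposure 24 h; reporter RNA via RT-PCR, 6-FAM extension, 2 h HpaI digest at 37 C, CE detection; DMSO baseline.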

Cellular tumor antigen p53 (Homo sapiens), sequence (P04637 whole entry, looked up): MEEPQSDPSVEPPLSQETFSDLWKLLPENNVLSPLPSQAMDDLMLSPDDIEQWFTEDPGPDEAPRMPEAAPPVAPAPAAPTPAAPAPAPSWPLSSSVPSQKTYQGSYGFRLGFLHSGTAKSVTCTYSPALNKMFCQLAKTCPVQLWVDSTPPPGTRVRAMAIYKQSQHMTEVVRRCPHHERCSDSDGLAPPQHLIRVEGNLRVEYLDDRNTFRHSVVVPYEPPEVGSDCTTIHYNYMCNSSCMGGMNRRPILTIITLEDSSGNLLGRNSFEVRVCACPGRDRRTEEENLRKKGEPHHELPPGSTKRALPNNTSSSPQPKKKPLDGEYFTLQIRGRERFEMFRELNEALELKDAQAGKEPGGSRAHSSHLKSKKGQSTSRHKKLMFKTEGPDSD

SMILES | outcome | AC50
CCCCCCCCCCCC#N | inactive | –
O=C(NC(=O)c1c(F)cccc1F)Nc1ccc(Oc2ccc(C(F)(F)F)cc2Cl)cc1F | inactive | –
CC1CCCC1.[C-]#[O+].[C-]#[O+].[C-]#[O+].[Mn] | inactive | –
CCCCNP(N)(N)=S | inactive | –
Nc1ccccc1C(=O)Oc1ccc2ccccc2c1 | inactive | –
C=CC(=O)OC | inactive | –
CC(C)CCCCCCCOC(=O)c1ccccc1C(=O)OCCCCCCCC(C)C | inactive | –
N#CCNCC#N | inactive | –
CN(C)N | inactive | –
CN1C[C@H](C(=O)N[C@]2(C)O[C@@]3(O)[C@@H]4CCCN4C(=O)[C@H](Cc4ccccc4)N3C2=O)C=C2c3cccc4[nH]cc(c34)C[C@H]21 | inactive | –
O=[N+]([O-])C=Cc1ccccc1 | – | 20.2 µM (active)
Nc1ccc(Cl)c(Cl)c1 | inactive | –
CC(O)CN(CC(C)O)CC(C)O (configuration not stated) | inactive | –
Nc1cc(Cl)cc(Cl)c1 | inactive | –
O=[N+]([O-])c1ccc(Cl)cc1 | inactive | –
C=CCO | inactive | –
COC(=O)COc1ccc(Cl)cc1Cl | inactive | –
[CH3][Sn]([Cl])([Cl])[Cl] | inactive | –
CC(=O)c1cc2c(cc1C)C(C)(C)C(C)CC2(C)C (configuration not stated) | inactive | –
c1cc(OCC2CO2)ccc1Cc1ccc(OCC2CO2)cc1 (configuration not stated) | – | 55.3 µM (active)
C=CC(=O)OCCCCOC(=O)C=C | – | 163 µM (active)
c1ccc2c(c1)CCCC2 | inactive | –
CCOC(=O)C1OC1(C)c1ccccc1 (configuration not stated) | inactive | –
[Cl][Sb]([Cl])[Cl] | – | 180 µM (active)
CC(C)[C@@H](C(=O)O[C@@H](C#N)c1cccc(Oc2ccccc2)c1)c1ccc(Cl)cc1 | inactive | –
C[C@]12CC[C@H]3[C@@H](CC[C@@]45O[C@@H]4C(O)=C(C#N)C[C@]35C)[C@@H]1CC[C@@H]2O | inactive | –
O=[N+]([O-])c1cc([N+](=O)[O-])c2ccccc2c1 | inactive | –
O=C(O)C(Br)Br | inactive | –
C=CC(=O)OCCO | inactive | –
